The values below come from PubChem BioAssay (NCATS).

“And” between values parts separate entries of the source, which are not always exact repeats. Equal values may be shown once. Records with an inconclusive call do not appear. The source made the active and inactive calls. Unless noted, calls come from the whole dose curve; as a rule, active = well fitted curve in the direction sought with a large enough effect; inconclusive = small, poorly fitted or top-dose-only effect, or another doubt; inactive = no such curve, though single readings can be large; an effect the other way counts as inactive or inconclusive. Peptide text beside a SMILES is read from it.

One experiment relates to astro (control astrocytes). As to the kind of experiment: Drug repurposing screens with cells derived from glioblastoma tumor samples (AID 1345199). Note: nearly all actives have a fitted effect of over 40% in size. Note: potency is the fitted concentration of half-maximal effect. The settings on record: viability, ATP luminescence, 48 h; series mostly up to 45.9 µM. In a few lines:
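Primary testing used CD133+ neurospheres from four GBM patients, seven concentrations, 48 h exposure and ATP-based viability; confirmation added three slower-growing patient lines.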
In the case of `CC(S)C(=O)NCC(=O)O` (stereo not given), the Potency entry is “inactive”.

In the case of `CN(C)c1ccc2nc3ccc(=[N+](C)C)cc-3sc2c1`, the Potency was 5.01 µM (active). On the same count and under the same terms, the same measure for `Cc1ccc(C)c(OCCCC(C)(C)C(=O)O)c1`: “inactive”. The same measure, in the same setting: the same measure for `COc1cc(OC)c(C(=O)CCCN2CCCC2)c(OC)c1`: “inactive”; for `Nc1ccc(S(N)(=O)=O)cc1`: “inactive”; for `COC(=O)C1=C(C)NC(C)=C(C(=O)OCCCN2CCC(c3ccccc3)(c3ccccc3)CC2)C1c1cccc([N+](=O)[O-])c1` (stereo not given): 17.8 µM (active).

As to `CCOC(=O)c1c(C)n(C)c2ccc(O)cc12`, the Potency result is “inactive”. On the same count and under the same terms, the same measure for `CCN(CC)C(=S)SSC(=S)N(CC)CC`: 63.1 µM (active). Consider `COC(=O)[C@H](Cc1ccccc1)NC(=O)[C@@H](N)CC(=O)O` (H-Asp-Phe-OMe), for which the Potency entry was “inactive”. In the case of `CNC[C@H](O)c1ccc(O)c(O)c1`, the Potency result is “inactive”. Still for that read-out and setting: the same measure for `CCCc1cc(=O)[nH]c(=S)[nH]1`: “inactive”; for `CC(=O)N1CCN(c2ccc(OC[C@H]3CO[C@](Cn4ccnc4)(c4ccc(Cl)cc4Cl)O3)cc2)CC1`: “inactive”; for `Cc1cc2cc3c(C)cc(=O)oc3c(C)c2o1`: “inactive”. Still for that read-out and setting: the same measure for `CC(C)(S)[C@@H](N)C(=O)O`: “inactive”. On the same count and under the same terms, the same measure for `CCOc1cc(CC(=O)N[C@@H](CC(C)C)c2ccccc2N2CCCCC2)ccc1C(=O)O`: “inactive”.

Consider `CS(=O)(=O)OCCCCOS(C)(=O)=O`, for which the Potency result was “inactive”.

Regarding `COc1c2occc2cc2ccc(=O)oc12`, the Potency result is “inactive”. On the same count and under the same terms, the same measure for `Oc1ccc(OCc2ccccc2)cc1`: “inactive”; for `NS(=O)(=O)c1cc(C(=O)O)c(NCc2ccco2)cc1Cl`: “inactive”; for `O=C(c1ccccc1)c1ccc2n1CCC2C(=O)O` (stereo not given): “inactive”. `CC(=O)Nc1ccc(O)cc1`: the Potency entry is “inactive”. Still for that read-out and setting: the same measure for `Cc1c(C(=O)NN2CCCCC2)nn(-c2ccc(Cl)cc2Cl)c1-c1ccc(Cl)cc1`: 35.5 µM (active); for `CCOC(=O)C1=C[C@@H](OC(CC)CC)[C@H](NC(C)=O)[C@@H](N)C1`: “inactive”; for `CC(C)C[C@H](NC(=O)[C@H](Cc1ccccc1)NC(=O)c1cnccn1)B(O)O`: 501 nM (active) and 316 nM (active).

System in a further experiment: not listed separately
Kind of experiment: qHTS assay to identify inhibitors of the type 1 interferon - major histocompatibility complex class I in skeletal muscle: Counter screen cell viability and HiBit confirmation (AID 1347412). For activity change, negative = inhibition: % is set by controls: 0 for no effect and ±100 for the full control effect. Note: nearly all actives have a fitted effect of over 60% in size. Note: potency is the fitted concentration of half-maximal effect. The settings on record: iHSKM muscle cells + IFN-b, HiBiT or CellTiter-Glo, 24 h; HiBiT. In a few lines: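 Myoblasts (C25cl48, HLA-B HiBiT) seeded in medium without dexamethasone, IFN-b 4 ng/ml added except unstimulated columns; 1 hr later compounds pinned (12-pt 1:3, top 46 uM final). Incubated 24 hrs, lysed 10 min, luminescence measured.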
(Quantitative high-throughput screening tests each substance at several concentrations.)
For `CCN(CC)CCOc1ccc(Nc2ncc3cc(-c4c(Cl)cccc4Cl)c(=O)n(C)c3n2)cc1`, the Potency is 557 nM (active) and 883 nM (active). On the same count and under the same terms, the same measure for `COc1cc(Nc2c(C#N)cnc3cc(OCCCN4CCN(C)CC4)c(OC)cc23)c(Cl)cc1Cl`: 11.1 µM (active); for `O=Nc1c(-c2c(O)[nH]c3cc(Br)ccc23)[nH]c2ccccc12`: 22.2 µM (active); for `CC(C)C[C@H](NC(=O)[C@H](Cc1ccccc1)NC(=O)c1cnccn1)B(O)O`: 0.0313 µM (active).

The experiment is the same for the next values; noted with them: iHSKM muscle cells + IFN-b, HiBiT or CellTiter-Glo, 24 h; HiBiT; at 45.9 µM (top of the series).
`NC(=NCc1ccccc1)NC(=O)c1nc(Cl)c(N)nc1N`: the activity change, negative = inhibition is -27.7% (inactive). For `COC(=O)C1=C(C)NC(C)=C(C(=O)OCCCN2CCC(c3ccccc3)(c3ccccc3)CC2)C1c1cccc([N+](=O)[O-])c1` (stereo not given), the activity change, negative = inhibition is 4.03% (inactive). For the compound `CC1(C)CCC(C)(C)c2cc(NC(=O)c3ccc(C(=O)O)cc3)ccc21`, the activity change, negative = inhibition was 1.95% (inactive). The same measure, in the same setting: the same measure for `Clc1ccc(C(Cn2ccnc2)OCc2ccc(Sc3ccccc3)cc2)c(Cl)c1` (stereo not given): -10.3% (inactive).

Staying with this experiment, now noted: iHSKM muscle cells + IFN-b, HiBiT or CellTiter-Glo, 24 h; Viability.
With `CN(C)c1ccc2nc3ccc(=[N+](C)C)cc-3sc2c1`, the Potency was 15.7 µM (active). Take `CCN(CC)CCOc1ccc(Nc2ncc3cc(-c4c(Cl)cccc4Cl)c(=O)n(C)c3n2)cc1`: the Potency is 12.5 µM (active) and 2.79 µM (active). Still for that read-out and setting: the same measure for `COc1cc(Nc2c(C#N)cnc3cc(OCCCN4CCN(C)CC4)c(OC)cc23)c(Cl)cc1Cl`: 24.9 µM (active).

Still in this experiment, the particulars now being: iHSKM muscle cells + IFN-b, HiBiT or CellTiter-Glo, 24 h; Viability; at 45.9 µM (top of the series).
In the case of `NC(=NCc1ccccc1)NC(=O)c1nc(Cl)c(N)nc1N`, the activity change, negative = inhibition was -20.2% (inactive). The same measure, in the same setting: the same measure for `COC(=O)C1=C(C)NC(C)=C(C(=O)OCCCN2CCC(c3ccccc3)(c3ccccc3)CC2)C1c1cccc([N+](=O)[O-])c1` (stereo not given): -24.5% (inactive); for `CC1(C)CCC(C)(C)c2cc(NC(=O)c3ccc(C(=O)O)cc3)ccc21`: -0.914% (inactive); for `CCCOc1ccc2nc(NC(=O)OC)[nH]c2c1`: -24.3% (inactive).

On to `Clc1ccc(C(Cn2ccnc2)OCc2ccc(Sc3ccccc3)cc2)c(Cl)c1` (stereo not given), for which the activity change, negative = inhibition was -8.18% (inactive).

The target of another experiment is Nuclear receptor subfamily 1 group I member 2 (Rattus norvegicus) (UniProt Q9R1A7). Kind of experiment: qHTS assay for small molecule activators of the rat pregnane X receptor (rPXR) signaling pathway (AID 651751; call rule not given here; note: 0% is about no effect). The settings on record: rPXR reporter cells, luciferase (One-Glo), 24 h.
Sequence of Nuclear receptor subfamily 1 group I member 2 (Rattus norvegicus) (Q9R1A7 whole entry, looked up): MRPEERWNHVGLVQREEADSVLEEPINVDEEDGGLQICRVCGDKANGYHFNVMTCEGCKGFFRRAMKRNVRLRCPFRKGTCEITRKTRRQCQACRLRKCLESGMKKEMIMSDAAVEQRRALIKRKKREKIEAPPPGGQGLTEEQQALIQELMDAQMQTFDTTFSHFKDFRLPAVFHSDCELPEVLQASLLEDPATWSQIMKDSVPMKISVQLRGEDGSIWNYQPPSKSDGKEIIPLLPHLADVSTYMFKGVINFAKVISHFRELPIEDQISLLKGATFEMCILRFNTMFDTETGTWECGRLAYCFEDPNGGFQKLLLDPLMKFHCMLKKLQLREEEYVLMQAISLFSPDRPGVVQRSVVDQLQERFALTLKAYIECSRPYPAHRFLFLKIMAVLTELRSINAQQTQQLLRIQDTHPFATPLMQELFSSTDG
As to `O=c1c(O)c(-c2ccc(O)cc2O)oc2cc(O)cc(O)c12`, the max response was -2.11% (inactive). `CC1(C)NC(=O)N(c2ccc([N+](=O)[O-])c(C(F)(F)F)c2)C1=O`: the max response is -9.05% (inactive).

On to `Cc1ccc(C)c(OCCCC(C)(C)C(=O)O)c1`, for which the max response was -0.498% (inactive) and -3.12% (inactive). As for `Nc1ccc(S(N)(=O)=O)cc1`, the max response was 5.05% (inactive). Regarding `CCN(CC)C(=S)SSC(=S)N(CC)CC`, the max response was -4.1% (inactive). Still for that read-out and setting: the same measure for `COC(=O)[C@H](Cc1ccccc1)NC(=O)[C@@H](N)CC(=O)O` (H-Asp-Phe-OMe): -0.463% (inactive) and 3.11% (inactive); for `CNC[C@H](O)c1ccc(O)c(O)c1`: 0.58% (inactive); for `CCCc1cc(=O)[nH]c(=S)[nH]1`: -3.12% (inactive) and -0.189% (inactive). For `CC(=O)N1CCN(c2ccc(OC[C@H]3CO[C@](Cn4ccnc4)(c4ccc(Cl)cc4Cl)O3)cc2)CC1`, the max response was -5.89% (inactive). As for `Cc1cc(O)c2c(c1)C(=O)c1cc(O)cc(O)c1C2=O`, the max response is 1.52% (inactive) and -0.614% (inactive).

For the compound `CS(=O)(=O)OCCCCOS(C)(=O)=O`, the max response was 1.78% (inactive) and 1.87% (inactive) and -0.923% (inactive).

Consider `COc1c2occc2cc2ccc(=O)oc12`, for which the max response was 0.0225% (inactive) and 5.31% (inactive). Same read-out and setting: the same measure for `NS(=O)(=O)c1cc(C(=O)O)c(NCc2ccco2)cc1Cl`: 7.06% (inactive) and 0.0174% (inactive). As for `Nc1nc(Cl)nc2c1ncn2[C@H]1C[C@H](O)[C@@H](CO)O1`, the max response was -12.9% (inactive).

As for `N[C@@H](Cc1cc(I)c(Oc2cc(I)c(O)c(I)c2)c(I)c1)C(=O)O`, the max response is 4.68% (inactive).
